This is a sample that favours compounds with a hit; in the whole collection about 6.5% have one here.
VACV mCherry inh: qHTS for Stage-Specific Inhibitors of Vaccinia Orthopoxvirus: mCherry Reporter Primary qHTS; Vaccinia virus mCherry reporter infection, fluorescence; Potency, µM (top dose mostly 36.5 µM), for the others: top-dose activity change, negative = inhibition, hits mostly inhibitors; 310,000 compounds, 0.63% hits; calls by dose curve; tested in A549 cells; also: potency is read from the fitted curve at half-maximal effect; nearly all actives have a fitted effect of over 35% in size
Marburg entry inh: qHTS for inhibitors of binding or entry into cells for Marburg Virus. Marburg virus pseudotyped entry inhibition, cell reporter. Potency, µM (top dose mostly 37.8 µM), inactives show top-dose activity change, negative = inhibition, most hits filed as inhibitors. 300,000 compounds, 1.8% hits; calls by dose curve; tested in HEK293 cells; also: potency is read from the fitted curve at half-maximal effect
FMDV antiviral: High Throughput Screening for Foot and Mouth Disease Virus Antivirals; FMDV antiviral cell-based qHTS; Potency, µM (titrated, usually from 57.9 µM), for the others: at the top dose activity change, negative = inhibition, actives largely listed as inhibitors; 410,000 compounds, 1.2% hits; calls by dose curve; tested in HEK293T cells; also: read-out not given here; potency is read from the fitted curve at half-maximal effect; nearly all actives have a fitted effect of over 45% in size
HCMV inh: qHTS Assay for inhibitors of the human cytomegalovirus (HCMV); AID 1259415, 2018; 410,000 compounds, 4.5% hits; HFF cells, HCMV-luciferase reporter, 72 h; stronger effect = lower value; activity change, negative = inhibition, % at 57.5 µM; in the data active = activity change below about -60%; inconclusive = no clear call, values can overlap the other calls; inactive = above about -39%
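Steps: HFFs plated, 16 h 37C; compounds added; HCMV-luciferase added to MOI 1 PFU/cell; 72 h 37C; OneGlo reagent, 5 min room temperature; luminescence read, normalized to controls.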
LASV entry inh: qHTS for Inhibitors of binding or entry into cells for Lassa Virus. Lassa virus pseudotype entry inhibition, cell reporter. Potency, µM (doses to about 37.9 µM), inactives show at the top dose activity change, negative = inhibition, usual class: inhibitors. 300,000 compounds, 1.2% hits; calls by dose curve; tested in HEK293 cells; also: potency is read from the fitted curve at half-maximal effect; nearly all actives have a fitted effect of over 50% in size
VACV Venus inh: qHTS for Stage-Specific Inhibitors of Vaccinia Orthopoxvirus: Venus Reporter Primary qHTS; Vaccinia virus Venus reporter expression, fluorescence; Potency, µM (doses to about 36.5 µM), without a hit: top-dose activity change, negative = inhibition, actives largely listed as inhibitors; 330,000 compounds, 0.46% hits; AID 720580, 2013; calls by dose curve; tested in A549 cells; also: potency is read from the fitted curve at half-maximal effect; nearly all actives have a fitted effect of over 30% in size
Numbers without * were called inactive; i = inactive; ? = inconclusive; . = not tested or not shown; ! = not confirmed by another sample; [ ] = remark or other dose. % is scaled to controls: 0 for no effect and ±100 for the full control effect.

SMILES	VACV mCherry inh	Marburg entry inh	FMDV antiviral	HCMV inh	LASV entry inh	VACV Venus inh
CC(=O)Nc1ccc(OCC(=O)Nc2ccc(Cl)c(S(=O)(=O)N3CCOCC3)c2)cc1	.	.	.	-71*	.	.
COc1ccccc1N1CCN(C(=O)C2CCCN(S(=O)(=O)c3ccc4c(c3)oc(=O)n4C)C2)CC1 (centres undefined)	-10%	?	25µM*	-60*!	?	-14%
CCC(=O)n1nc(-c2ccccc2)nc1SCC(=O)Nc1ccc(C)cc1	.	2%	12%	17	-5%	.
CC(=O)NC(CC(=O)Nc1ccc(S(=O)(=O)N2CCCC2)cc1)c1ccccc1 (centres undefined)	.	-3%	-19%	14	-3%	.
S=C(Nc1ccc(Oc2ccccc2)cc1)NC1CCCC1	i	22%	66%	-33	4%	-12%
COc1cccc(N2CCN(C(=O)c3ccc4c(Cl)c5c(nc4c3)CCCC5)CC2)c1	2%	-11%[46.1 µM]	?	-75*	?	7%
Cc1[nH]nc2ncc(C(=O)c3ccccc3O)cc12	.	4%	-27%	-82*	2%	.
CCCCCN(CCCCC)c1ccc(/C=C/c2ccnc3ccccc23)cc1	50%	.	.	.	.	37%
O=C(Cn1c(=O)n(Cc2ccc(C(=O)NCc3ccccc3Cl)cc2)c(=O)c2ccccc21)Nc1ccc(F)c(Cl)c1	-5%	2%[46.1 µM]	-6%	19	?	0%
CN(Cc1ccccc1)C(=O)c1ccc(Nc2nc(C(N)Cc3ccc(C(F)(F)F)cc3)cs2)nc1 (centres undefined)	-28%	.	10%	-98*	.	?
CN=c1scc(-c2ccccc2F)n1/N=C/c1ccc(O)c(O)c1O	i	?	3.5µM*	-78*	?	-11%
COc1ccc(-c2cc(NC=O)c3ncc(-c4cc(OC)c(OC)c(OC)c4)n3c2)cc1	?	.	-15%	-81*	.	?
Nc1ccc(C(=O)Nc2ccc(OC(F)(F)C(F)F)c(NC(=O)c3ccc(N)cc3)c2)cc1	?	-1%	57%	-68*	-14%	-25%
COC(=O)[C@@H]1[C@@H](CO)[C@@H]2Cn3c(ccc(Br)c3=O)[C@H]1N2Cc1cc(F)ccc1F	.	.	.	54	.	.
O=C(O)CCn1c2c(c3ccccc31)CCCC2	.	23%	-17%	14	-4%	.
Nc1nc(NCc2ccc(Cl)cc2Cl)c2[nH]cnc2n1	-8%	.	.	.	.	-20%
CCOc1ccc(NC(=O)Cn2nc(Cc3ccncc3)c3ccccc3c2=O)cc1	-11%	?	-13%	-18	17%[46.1 µM]	-9%
CCNCCCNCCCCNCCCNCC	.	.	-20%	.	.	.
CC(C)c1ccc(OCCCN2CCC(C(O)(c3ccccc3)c3ccccc3)CC2)cc1	.	.	.	-99*	.	.
O=C(N/N=C/c1ccccc1C(=O)O)c1cc(-c2ccc3c4c(cccc24)CC3)n[nH]1	-25%	?	-7%	-61*	5%	-2%
Cc1c(C)n(CCCN(C)C)c2ncnc(Nc3ccccc3)c12	.	.	-1%	33	.	.
CC(=O)Nc1nc(COc2ccccc2)cs1	-13%	4%	0%	100	0%	-11%
CC(C)C[C@H](NC(=O)[C@H](CCC(N)=O)NC(=O)[C@H](CCCCN)NC(=O)[C@H](CCC(N)=O)NC(=O)[C@@H](N)CCC(=O)O)C(=O)N[C@@H](CCC(N)=O)C(=O)O	-17%[3.33 µM]	.	-5%[6.7 µM]	.	.	-7%[3.33 µM]
CCN(CC)S(=O)(=O)c1ccc(NC(=S)NC(=O)C2CCC2)cc1	-23%	?	8%	-12	-4%[46.1 µM]	-13%
Cc1nc2ccc(C(C(F)(F)F)(C(F)(F)F)C(F)(F)F)cc2[nH]1	-27%	-19%	0%	-2	16µM*	-27%
SMILES	VACV mCherry inh	Marburg entry inh	FMDV antiviral	HCMV inh	LASV entry inh	VACV Venus inh
CC(C)C(=O)Nc1ccc(NC(=O)c2ccccn2)cn1	-9%	11µM*	-58%	30	?	-8%
Cc1cc(N2CCN(C(=O)Oc3ccc([N+](=O)[O-])cc3)CC2)c2ccccc2n1	5%	.	25µM*	?	.	-20%
CC(O)(c1ccccc1)c1nc(/C=C/c2ccccc2)cs1 (centres undefined)	i	.	-5%	-8	.	1%
COc1cccc(C(=O)NCC(c2cccnc2)N2CCN(c3ccccc3OC)CC2)c1 (centres undefined)	-20%	.	35µM*	.	.	-24%
CCOc1ccc(C2CC(=O)N(c3cccc(F)c3)C3=C2C(=O)OC3)cc1 (centres undefined)	-1%	5%[46.1 µM]	-13%	0	2%[46.1 µM]	8%
O=S1(=O)CCOC[C@H](c2ccccc2)N1Cc1ccc(F)cc1	-26%	.	.	.	.	-21%
CCOC(=O)Cc1ccc(NC(=O)n2ncc3c(C)cccc32)cc1	-10%	0%[46.1 µM]	21%	-74*	.	-10%
COc1ccc2[nH]c(=O)c(CN(CC3CCCO3)C(=O)Nc3ccccc3OC)cc2c1 (centres undefined)	?	?	-25%	-1	?	?
Cc1ccc2nc(NC(=O)CSc3cc(C)[nH]c(=O)n3)sc2c1	-15%	.	36%	36	19%[46.1 µM]	0%
CCCCCCCCCCCCCCCCCC(=O)OC(CC(=O)O)C[N+](C)(C)C (centres undefined)	.	?	.	.	-8%	.
O=C1C(NS(=O)(=O)c2ccccc2)=C(N2CCN(c3ccc(F)cc3)CC2)C(=O)c2ccccc21	0.32µM*	.	-15%	-40	.	?
CC1CCN(C(=O)c2ccc3c(c2)N(Cc2ccccc2)C(=O)c2ccccc2S3(=O)=O)CC1	-13%	?	27%	-61*	-24%[46.1 µM]	-6%
O=C1OC2(CCCCC2)CC2=C1[C@H]1O[C@](c3ccsc3)(Cc3c1ccc1ccccc31)O2	.	2%[14.2 µM]	.	.	?	.
COc1ccc(NC(=O)CSc2nnc(-c3ccccc3C)n2C)cc1	.	-10%	-15%	-67*	25%	.
Cc1ccc(/C=C2/C(=O)NC(=O)N(Cc3ccc(F)cc3)C2=O)o1	.	.	.	28	.	.
O=C(/C=C/c1ccc(O)cc1)c1ccc(NC2=C(N3CCCCC3)C(=O)c3ccccc3C2=O)cc1	1.4µM*	?	?	-99*	?	?
Cc1ccc(Cl)cc1N1CCN(C(=O)C2CCN(Cc3nc(-c4ccc(Cl)cc4)oc3C)CC2)CC1	?	10%[46.1 µM]	?	1	?	-24%
COc1ccc(C2=NCC(C)n3nc4ccccc4c32)cc1 (centres undefined)	.	.	.	9	.	.
COc1cccc(Nc2nc(N)nc(CCl)n2)c1	10µM*	?	16%	-80*	?	?
CC(C)(C)OC(=O)N/N=C/c1ccc(N2CCOCC2)s1	-9%	11%	12%	58	1.8µM*	-15%
CCOc1ccc(C(=O)CCC(=O)Nc2cccc(S(=O)(=O)N3CCCCC3)c2)cc1	-3%	?	0%	-13	10µM*	-11%

Source: PubChem BioAssay
